Laboratory results: PubChem BioAssay
Active and inactive are the calls of the source.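 The calls were made as follows, unless noted: active = fluorescence slope higher than the sample average by over 3 SD (cut at about -0.22 in these data, passing the limit was not always enough); inactive = the rest.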

Assays:
[1] = inhibitors of TNFa-induced NFkB p65 translocation, primary screen, imaging, HUVEC, MLSMR starter and 10KST1 sets (AID 438;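 active = inhibition above 20% together with a positive visual image hit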;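 also: compound added about 3h40 before a 20 min TNFalpha stimulation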;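 as to inhibition: signal is the nuclear over cytoplasmic p65 intensity ratio per well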); conditions: HUVEC TNFa-induced p65 nuclear translocation; cell count: measured here: nuclei count (cytotoxicity indicator), at 2.08 µM; inhibition: at 2 µM, stronger effect = higher value, 0% TNFa-plus-vehicle, 100% no-TNFa wells
[2] = inhibitors of mutant huntingtin aggregation, primary screen, imaging, exon1htt(103Q)mCFP cells, high-content imaging (AID 483;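 active = visual image review flags a hit and inhibition of aggregation exceeds 20%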;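 also: compound exposure lasted 3 days before fixation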;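 as to nuclei count: percent of the per-plate median nuclei count of sample wells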); conditions: exon1htt(103Q)mCFP cell line, aggregate imaging, at 2 µM; inhibition of aggregation: stronger effect = higher value; nuclei count: measured here: cell count, toxicity
[3] = inhibitors of E-selectin induction by TNFa, primary screen, imaging, HUVEC, immunofluorescence, MLSMR starter and 10KST1 sets (AID 487;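 active = visually confirmed hit in the image check and inhibition above 20%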;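 as to inhibition: signal is fraction of cell area covered by stained E-selectin grains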;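 as to nuclei count: 100% = median nuclei count of all wells on the same plate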); conditions: HUVEC TNFalpha-induced E-selectin immunofluorescence imaging, at 2 µM; inhibition: stronger effect = higher value; nuclei count: measured here: cell number, toxicity
[4] = target: Voltage-gated potassium channel subunit beta-2 (Rattus norvegicus) (UniProt P62483); test: KvBeta enzyme negative modulators, primary screen, biochemical, NADPH fluorescence (AID 622); conditions: recombinant KvBeta, 4-cyanobenzaldehyde reduction, at 10 µM, stronger effect = higher value;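 also: slope of raw intensity against log time taken from 70 to 1610 s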
Voltage-gated potassium channel subunit beta-2 (Rattus norvegicus), sequence (P62483 whole entry, looked up): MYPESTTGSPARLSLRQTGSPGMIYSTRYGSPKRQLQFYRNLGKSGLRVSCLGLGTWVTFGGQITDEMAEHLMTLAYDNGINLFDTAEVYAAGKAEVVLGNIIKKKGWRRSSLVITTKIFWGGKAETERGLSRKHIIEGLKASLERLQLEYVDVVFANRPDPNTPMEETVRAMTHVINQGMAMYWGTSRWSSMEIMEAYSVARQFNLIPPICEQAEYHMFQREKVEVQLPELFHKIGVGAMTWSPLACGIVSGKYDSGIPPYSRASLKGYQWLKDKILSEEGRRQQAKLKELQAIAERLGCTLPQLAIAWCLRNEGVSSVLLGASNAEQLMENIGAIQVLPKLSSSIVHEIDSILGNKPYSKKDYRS

[5] = target: Voltage-gated potassium channel subunit beta-2 (Rattus norvegicus) (UniProt P62483); test: KvBeta positive modulators, primary screen, biochemical, NADPH fluorescence (AID 623;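 active = NADPH fluorescence slope more negative than the mean of all samples by about 3 SD, 99.7% confidence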;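 also: fluorescence intensity change per second fitted from 20 to 320 s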); conditions: Recombinant KvBeta, NADPH fluorescence decrease slope, 10 min; at 10 µM; stronger effect = lower value
[6] = target: Alpha-2C adrenergic receptor (Homo sapiens) (UniProt P18825); test: modulators of alpha2C/GIRK thallium flux, primary screen, cell-based, HEK293 alpha2C/GIRK1/2 (AID 624;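 active = fluorescence slope after compound addition differing from the mean of all screened samples at 99.7% confidence, in either direction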;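 also: slope of fluorescence ratio to pre-addition baseline per second over 15 to 24 s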); conditions: thallium flux BTC fluorescence, at 10 µM, actives lie on both sides
Alpha-2C adrenergic receptor (Homo sapiens), sequence (P18825 whole entry, looked up): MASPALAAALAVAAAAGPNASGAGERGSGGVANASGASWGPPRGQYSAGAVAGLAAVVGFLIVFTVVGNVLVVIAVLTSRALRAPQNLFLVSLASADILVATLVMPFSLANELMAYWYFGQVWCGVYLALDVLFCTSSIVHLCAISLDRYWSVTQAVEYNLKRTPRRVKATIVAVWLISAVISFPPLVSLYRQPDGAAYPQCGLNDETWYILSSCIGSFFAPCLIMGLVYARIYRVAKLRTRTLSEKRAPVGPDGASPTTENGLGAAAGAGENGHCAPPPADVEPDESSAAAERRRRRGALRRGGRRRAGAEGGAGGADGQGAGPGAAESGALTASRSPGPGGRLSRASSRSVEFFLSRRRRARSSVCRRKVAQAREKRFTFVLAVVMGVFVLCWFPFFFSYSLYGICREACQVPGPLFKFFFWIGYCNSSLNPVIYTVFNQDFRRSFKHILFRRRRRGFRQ

[7] = inhibitors of Sendai virus-induced IRF3 signaling, primary screen, TLR/RLR signaling modifier project, cell-based, Sendai virus stimulus, luciferase, 10K MLSCN set (AID 602276;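 active = inhibition at or above 50% at 10 µM; inactive = inhibition below 50%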;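 also: firefly luciferase from ISG56 promoter only with Renilla not read in this screen; 0% = Sendai virus plus DMSO and 100% = medium plus DMSO without virus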); conditions: HEK293 RL24 IRF3 luciferase reporter, at 10 µM, stronger effect = higher value
[8] = inhibitors of poly I:C-induced TLR3 signaling, primary screen, cell-based, poly I:C stimulus, luciferase, 10K MLSCN set (AID 602277;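 active = inhibition of the reporter signal at or above 50%; inactive = inhibition below 50%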); conditions: HEK293-TLR3 RL24 IRF3 luciferase reporter, at 10 µM, stronger effect = higher value

**Q.** Which results are given for NC(=O)NC(c1ccccc1)c1ccccc1F (centres undefined)?
**A.** cell count [1]: 565; inhibition [1]: -4.8% (inactive); inhibition of aggregation [2]: 12.6% (inactive); nuclei count [2]: 99.1%; inhibition [3]: 36.7% (inactive); nuclei count [3]: 88.9%; fluorescence slope [4]: -0.317 (inactive); NADPH fluorescence slope [5]: 5.1e-06 (inactive); slope [6]: 0.00595 (inactive); inhibition [7]: 2.53% (inactive); inhibition [8]: 25.9% (inactive)

**Q.** For N#Cc1c(NCc2ccccc2)ccnc1NCc1cccnc1, which cell count [1] is on record?
**A.** 720

**Q.** And the inhibition [1]?
**A.** 2.9% (inactive)

**Q.** And the inhibition of aggregation [2]?
**A.** -8.3% (inactive)

**Q.** And the nuclei count [2]?
**A.** 104%

**Q.** What about the inhibition [3] of the same molecule?
**A.** 67.5% (active)

**Q.** What about the nuclei count [3] of the same molecule?
**A.** 80.8%

**Q.** And the fluorescence slope [4]?
**A.** -0.288 (inactive)

**Q.** And the NADPH fluorescence slope [5]?
**A.** -6.2e-05 (inactive)

**Q.** And the slope [6]?
**A.** 0.00541 (inactive)

**Q.** And the inhibition [7]?
**A.** -0.363% (inactive)

**Q.** And the inhibition [8]?
**A.** -44.8% (inactive)

**Q.** What does the source list for O=C(Nc1ccc(S(=O)(=O)Nc2ccc(Cl)cc2)cc1)C1CCCO1 (centres undefined)?
**A.** cell count [1]: 629; inhibition [1]: -6.5% (inactive); inhibition of aggregation [2]: 3.9% (inactive); nuclei count [2]: 104%; inhibition [3]: 7.3% (inactive); nuclei count [3]: 101%; fluorescence slope [4]: -0.415 (inactive); NADPH fluorescence slope [5]: -4.8e-05 (inactive); slope [6]: 0.0052 (inactive); inhibition [7]: 14.5% (inactive); inhibition [8]: -12.8% (inactive)

**Q.** With CCOc1cc(C2C3=C(CCCC3=O)N(C)C3=C2C(=O)CCC3)cc(Cl)c1O as the molecule, how does the cell count [1] read?
**A.** 413

**Q.** What about the inhibition [1] of the same molecule?
**A.** 12.5% (inactive)

**Q.** And the inhibition of aggregation [2]?
**A.** -3.2% (inactive)

**Q.** What about the nuclei count [2] of the same molecule?
**A.** 94.1%

**Q.** And the inhibition [3]?
**A.** -17.1% (inactive)

**Q.** And the nuclei count [3]?
**A.** 112%

**Q.** What about the fluorescence slope [4] of the same molecule?
**A.** -0.43 (inactive)

**Q.** And the NADPH fluorescence slope [5]?
**A.** 5.6e-06 (inactive)

**Q.** What about the slope [6] of the same molecule?
**A.** 0.00638 (inactive)

**Q.** What about the inhibition [7] of the same molecule?
**A.** 4.36% (inactive)

**Q.** What about the inhibition [8] of the same molecule?
**A.** 26.6% (inactive)

**Q.** Which cell count [1] does the source give for Cc1ccccc1Cn1cc(/C=N/n2cnnc2)c2ccccc21 here?
**A.** 416

**Q.** What about the inhibition [1] of the same molecule?
**A.** 12% (inactive)

**Q.** And the inhibition of aggregation [2]?
**A.** 18.9% (inactive)

**Q.** And the nuclei count [2]?
**A.** 68%

**Q.** And the inhibition [3]?
**A.** 27.1% (inactive)

**Q.** What about the nuclei count [3] of the same molecule?
**A.** 113%

**Q.** What about the fluorescence slope [4] of the same molecule?
**A.** -0.436 (inactive)

**Q.** What about the NADPH fluorescence slope [5] of the same molecule?
**A.** 2.8e-05 (inactive)

**Q.** And the slope [6]?
**A.** 0.00391 (inactive)

**Q.** What about the inhibition [7] of the same molecule?
**A.** -7.96% (inactive)

**Q.** What about the inhibition [8] of the same molecule?
**A.** 21.3% (inactive)

**Q.** What does the source list for COc1cccc(-c2nc(CSCC(=O)N3CCc4ccccc43)c(C)o2)c1?
**A.** cell count [1]: 326; inhibition [1]: 8.5% (inactive); inhibition of aggregation [2]: -5.9% (inactive); nuclei count [2]: 108%; inhibition [3]: 22.5% (inactive); nuclei count [3]: 108%; fluorescence slope [4]: -0.432 (inactive); NADPH fluorescence slope [5]: 2.9e-06 (inactive); slope [6]: 0.00374 (inactive); inhibition [7]: -10.3% (inactive); inhibition [8]: -34.4% (inactive)

**Q.** With CC(C)CNS(=O)(=O)c1ccc(OCC(=O)Nc2ccc3c(c2)OCO3)c(Cl)c1 as the molecule, how does the cell count [1] read?
**A.** 463

**Q.** What about the inhibition [1] of the same molecule?
**A.** -12.1% (inactive)

**Q.** What about the inhibition of aggregation [2] of the same molecule?
**A.** -1.9% (inactive)

**Q.** And the nuclei count [2]?
**A.** 81.6%

**Q.** And the inhibition [3]?
**A.** -0.6% (inactive)

**Q.** What about the nuclei count [3] of the same molecule?
**A.** 85.5%

**Q.** And the fluorescence slope [4]?
**A.** -0.377 (inactive)

**Q.** And the NADPH fluorescence slope [5]?
**A.** -2e-05 (inactive)

**Q.** What about the slope [6] of the same molecule?
**A.** 0.00353 (inactive)

**Q.** What about the inhibition [7] of the same molecule?
**A.** 6.42% (inactive)

**Q.** And the inhibition [8]?
**A.** 19.3% (inactive)

**Q.** With CCOc1ncccc1C(=O)Nc1ccc(Cl)cc1 as the molecule, how does the cell count [1] read?
**A.** 861

**Q.** What about the inhibition [1] of the same molecule?
**A.** -15% (inactive)

**Q.** What about the inhibition of aggregation [2] of the same molecule?
**A.** -9.2% (inactive)

**Q.** And the nuclei count [2]?
**A.** 121%

**Q.** And the inhibition [3]?
**A.** -36.9% (inactive)

**Q.** And the nuclei count [3]?
**A.** 105%

**Q.** And the fluorescence slope [4]?
**A.** -0.44 (inactive)

**Q.** What about the NADPH fluorescence slope [5] of the same molecule?
**A.** -3.2e-06 (inactive)

**Q.** What about the slope [6] of the same molecule?
**A.** 0.0068 (inactive)

**Q.** What about the inhibition [7] of the same molecule?
**A.** 10.1% (inactive)

**Q.** What about the inhibition [8] of the same molecule?
**A.** 35.6% (inactive)

**Q.** What does the source list for O=C(NCCc1c[nH]c2ccccc12)c1cnc2n(c1=O)CCS2?
**A.** cell count [1]: 532; inhibition [1]: 6.3% (inactive); inhibition of aggregation [2]: -8.9% (inactive); nuclei count [2]: 103%; inhibition [3]: -35.9% (inactive); nuclei count [3]: 90.6%; fluorescence slope [4]: -0.547 (inactive); NADPH fluorescence slope [5]: -2.5e-05 (inactive); slope [6]: 0.00796 (inactive); inhibition [7]: -48.8% (inactive); inhibition [8]: -79.3% (inactive)

**Q.** With Cc1cccc(Cn2c(SCCN3CCCCC3)nc3c2c(=O)[nH]c(=O)n3C)c1 as the molecule, how does the cell count [1] read?
**A.** 497

**Q.** And the inhibition [1]?
**A.** 6.4% (inactive)

**Q.** And the inhibition of aggregation [2]?
**A.** -13.5% (inactive)

**Q.** What about the nuclei count [2] of the same molecule?
**A.** 82.4%

**Q.** What about the inhibition [3] of the same molecule?
**A.** 1.7% (inactive)

**Q.** And the nuclei count [3]?
**A.** 95.1%

**Q.** And the fluorescence slope [4]?
**A.** -0.442 (inactive)

**Q.** And the NADPH fluorescence slope [5]?
**A.** 3.2e-05 (inactive)

**Q.** What about the slope [6] of the same molecule?
**A.** 0.00451 (inactive)

**Q.** What about the inhibition [7] of the same molecule?
**A.** -12% (inactive)

**Q.** And the inhibition [8]?
**A.** 3.02% (inactive)

**Q.** With CCC1CCCCN1C(=O)Cn1c(C(=O)OC)cc2sc(Cl)cc21 (centres undefined) as the molecule, how does the cell count [1] read?
**A.** 505

**Q.** And the inhibition [1]?
**A.** -11.3% (inactive)

**Q.** And the inhibition of aggregation [2]?
**A.** -19.4% (inactive)

**Q.** And the nuclei count [2]?
**A.** 107%

**Q.** What about the inhibition [3] of the same molecule?
**A.** 7.9% (inactive)

**Q.** What about the nuclei count [3] of the same molecule?
**A.** 94.4%

**Q.** What about the fluorescence slope [4] of the same molecule?
**A.** -0.388 (inactive)

**Q.** What about the NADPH fluorescence slope [5] of the same molecule?
**A.** -2e-05 (inactive)

**Q.** And the slope [6]?
**A.** 0.00448 (inactive)

**Q.** And the inhibition [7]?
**A.** 9.78% (inactive)

**Q.** And the inhibition [8]?
**A.** 34.6% (inactive)

**Q.** Which cell count [1] does the source give for CCc1c(C)c2ccc(OCC(=O)OC)cc2oc1=O here?
**A.** 342

**Q.** What about the inhibition [1] of the same molecule?
**A.** 2.2% (inactive)

**Q.** What about the inhibition of aggregation [2] of the same molecule?
**A.** 9.8% (inactive)

**Q.** And the nuclei count [2]?
**A.** 78.5%

**Q.** What about the inhibition [3] of the same molecule?
**A.** 32.2% (inactive)

**Q.** What about the nuclei count [3] of the same molecule?
**A.** 97.7%

**Q.** And the fluorescence slope [4]?
**A.** -0.165 (inactive)

**Q.** And the NADPH fluorescence slope [5]?
**A.** -1.1e-05 (inactive)

**Q.** And the slope [6]?
**A.** 0.00537 (inactive)

**Q.** What about the inhibition [7] of the same molecule?
**A.** 12.5% (inactive)

**Q.** What about the inhibition [8] of the same molecule?
**A.** 18.6% (inactive)

**Q.** Which results are given for Cc1cc(C)cc(C(=O)N2CCC(C(N)=O)CC2)c1?
**A.** cell count [1]: 706; inhibition [1]: -3.5% (inactive); inhibition of aggregation [2]: -33.2% (inactive); nuclei count [2]: 109%; inhibition [3]: -54.3% (inactive); nuclei count [3]: 122%; fluorescence slope [4]: -0.297 (inactive); NADPH fluorescence slope [5]: -4.1e-05 (inactive); slope [6]: 0.00604 (inactive); inhibition [7]: 13.6% (inactive); inhibition [8]: 20.8% (inactive)

**Q.** Which results are given for CCOC(=O)c1cc(C)sc1N1C(=O)C2C3C=CC(C3)C2C1=O (centres undefined)?
**A.** cell count [1]: 223; inhibition [1]: 3.3% (inactive); inhibition of aggregation [2]: -17.4% (inactive); nuclei count [2]: 97.5%; inhibition [3]: -37% (inactive); nuclei count [3]: 138%; fluorescence slope [4]: -0.543 (inactive); NADPH fluorescence slope [5]: -8.1e-05 (inactive); slope [6]: 0.00512 (inactive); inhibition [7]: 16.2% (inactive); inhibition [8]: 15.2% (inactive)
